DAX1 inh-1: DAX1 (NR0B1) inhibition, primary screen. inhibition, % at 6.8 µM. HEK293T StAR-luciferase reporter, SF-1/DAX-1 repression relief. 370,000 compounds, 1.1% hits;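 active = inhibition above the mean over all tested compounds plus 3 SD, cut at about 3.6% in these data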;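 also: higher inhibition means more luminescence from relief of DAX-1 repression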
DAX1 inh-2: inhibitors of human orphan nuclear receptor DAX1 (NR0B1) | P51843 | HEK293 Gal4-DAX1 luciferase reporter, luminescence | inhibition, % at 6.75 µM | 340,000 compounds, 0.99% hits | AID 504766;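 active = inhibition above the mean over all tested compounds plus 3 SD, cut at about 4.2% in these data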;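 also: inhibition shows as a rise in luminescence from relieved DAX1 repression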
Target sequence (P51843 207-470 limits assumed): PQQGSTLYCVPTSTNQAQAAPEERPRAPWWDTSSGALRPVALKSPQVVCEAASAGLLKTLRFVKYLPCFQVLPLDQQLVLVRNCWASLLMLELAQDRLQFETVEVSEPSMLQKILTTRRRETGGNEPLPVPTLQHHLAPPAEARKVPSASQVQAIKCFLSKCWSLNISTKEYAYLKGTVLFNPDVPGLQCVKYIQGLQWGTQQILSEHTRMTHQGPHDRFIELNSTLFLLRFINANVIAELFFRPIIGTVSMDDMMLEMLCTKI
hgDAF-12 ag: hgDAF-12 agonism, primary luciferase screen; AID 687014; 370,000 compounds, 1.8% hits; activation, % at 6.8 µM; HEK293 GAL4-hgDAF12 UAS-luciferase reporter, agonist luminescence; normalized to butyrate control;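 active = activation above a cutoff set at the mean of all screened compounds plus 3 SD, cut at about 10% in these data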
ssDAF12 agonist: S. stercoralis DAF-12 activation, primary screen; HEK293 ssDAF-12/GRIP1 lit1-tk-luc reporter, luminescence; % of 3 µM dafachronic acid response; activation, % at 6.8 µM; 370,000 compounds, 1% hits;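 active = activation above the mean over all tested compounds plus 3 SD, cut at about 0.9% in these data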
hcDAF-12 act: activators of H. contortus DAF-12 nuclear receptor; HEK293 hcDAF-12 lit1-tk-luc reporter, luminescence; 0% DMSO, 100% Δ7-dafachronic acid; AID 652067; 370,000 compounds, 1.4% hits; activation, % at 6.8 µM;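 active = activation above the mean of all tested compounds plus 3 SD, cut at about 5.5% in these data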
Numbers stand for hits; - = inactive; . = no result shown. Shown are actives, neighbours in structure and some others; about 4.1% of the full set was active somewhere.

SMILES | DAX1 inh-1 | DAX1 inh-2 | hgDAF-12 ag | ssDAF12 agonist | hcDAF-12 act
CCCNC(=O)Nc1nc2ccccc2s1 | - | 4.4 | 12.4 | - | -
CCn1c(C)nc2cc(-c3nc4n(n3)Cc3ccccc3-4)ccc21 | . | - | . | . | .
CC(C)C[C@@H]1COc2cccc(N3CCSCC3)c2S(=O)(=O)N1 | - | . | - | - | -
CCCc1cc(C(=O)Nc2cccc(C(C)=O)c2)no1 | - | - | - | - | 5.9
CCCCNC(=O)c1nc(-c2cccs2)oc1-c1ccc(Cl)cc1 | - | . | - | 0.9 | -
COc1cccc(NC(=S)N2CCN(c3ccc([N+](=O)[O-])cc3)CC2)c1 | - | - | - | 1.1 | -
Cc1cccc(C)c1NC(=O)C1(C)CCC(=O)N1CCCn1ccnc1 (centres undefined) | - | . | - | - | -
CCOc1ccccc1-c1nnc(SCC(=O)NC2CC2)n1CC | - | - | - | 1.1 | -
Cc1ccc(C)c(NC(=S)NNC(=O)c2csc3c2CCCC3)c1 | - | - | - | - | -
O=C(CN1C(=O)NC2(CCCCCC2)C1=O)c1ccc(F)cc1 | - | - | - | - | -
COc1ccccc1N(C)c1cc2c(c3c1ccn3C)C1CCC2O1 (centres undefined) | - | . | - | - | -
COc1ccc(CCNC(=O)COc2ccc3c(C)cc(=O)oc3c2)cc1 | - | - | - | - | -
COC(=O)C[C@@H]1CC[C@@H]2[C@H](COc3ccc(NC(=O)c4cccc(OC)c4)cc3C(=O)N2C)O1 | - | . | - | - | -
CN(C(=O)COC(=O)c1ccc2ccccc2n1)C1CCCCC1 | - | - | - | 2.1 | -
CC1CCCC(C)N1C(=O)CSc1nc2ccccc2s1 (centres undefined) | - | 5.0 | - | - | -
c1ccc(-c2csc(-c3cccnc3)n2)cc1 | - | - | 11 | - | -
O=C(CSc1ccc2c(c1)OCCO2)N1CCN(c2ccccc2)CC1 | - | - | - | - | -
C/C(=N\NC(=O)c1nn(C)cc1Br)c1ccncc1 | - | 7.6 | - | - | -
CCOC(=O)[C@]12CCCC3=C1N(CCC3)C(=O)[C@@H](CC(=O)N1CCN(C(=O)c3ccco3)CC1)C2 | - | . | - | - | -
CCOc1ccc(/C=N/OCC(=O)Nc2cc(C)on2)cc1 | - | - | - | 1.6 | -
COc1ccc(CNC(=O)CCNS(=O)(=O)c2ccc3[nH]c(=O)oc3c2)cc1 | - | . | - | - | -
Cc1ccc(Cc2nnc3n(-c4ccccc4)nc(C(=O)c4ccccc4)n3c2=O)cc1 | - | 7.0 | - | - | -
O=C(NCc1csc(-c2cccs2)n1)C1CCCCC1 | - | 4.5 | - | - | -
C[C@@H]1ON(C)[C@H]2C[C@H]3c4[nH]c5c(-c6cccc(F)c6)cccc5c4CCN3C(=O)[C@@H]12 | - | . | - | - | -
NC(=O)c1cnn(-c2cc(Oc3ccccc3)ncn2)c1N | 3.7 | - | - | - | -
SMILES | DAX1 inh-1 | DAX1 inh-2 | hgDAF-12 ag | ssDAF12 agonist | hcDAF-12 act
COc1cccc(-c2ccc(SCc3ccccn3)nn2)c1 | - | - | 12 | - | -
CC(c1nnc(SCC(=O)N(C)C2CCS(=O)(=O)C2)n1-c1ccccc1)N(C)C (centres undefined) | 3.7 | - | - | - | -
O=C(/C=C/c1cccc([N+](=O)[O-])c1)Nc1ccccn1 | - | - | - | - | -
C/C(Cn1cnc([N+](=O)[O-])n1)=N\NC(=O)c1ccc(F)cc1 | - | - | - | - | -
COc1cc(OC)cc(C(=O)NCCNc2nc3cc(C)cc(C)c3cc2C#N)c1 | - | - | - | - | -
CC(C)CC(N)c1csc(Nc2cc(Oc3ccccc3)ncn2)n1 (centres undefined) | - | . | - | - | -
CCCCNc1cc(=O)n(C)c(=O)[nH]1 | - | 8.1 | - | - | -
CCCCC[C@H](C)N1C[C@@H](COCc2ccccc2)Oc2cc(N3CCC[C@H]3COC)ccc2S1(=O)=O | - | . | - | - | -
CCOC(=O)N/N=C/c1c(C)nn(-c2ccccc2Cl)c1Cl | - | - | 11.1 | - | -
COCCNc1nc2c(-c3cccc(C(F)(F)F)c3)nnn2c2ccccc12 | - | - | - | 1.3 | 6.5
CCCCN(C)C(=O)Cn1nc(Cc2ccncc2)c2ccccc2c1=O | - | 14.5 | - | - | -
CCOc1cccc2sc(N(CCCN(C)C)C(=O)c3ccc(S(=O)(=O)N(CC)Cc4ccccc4)cc3)nc12 | - | - | - | - | -
CC1=NN(c2ccccc2)C(=O)/C1=C\c1sccc1C | - | - | - | 1.7 | -
COc1ccc(-c2cnn3c4c(c(C)nc23)CCN4C2CCCC2)cc1OC | - | 5.9 | - | - | -
O=C(O)c1cc2c(ccc3ccccc32)o1 | - | - | - | - | -
O=c1c2c(nc3n1CCCCC3)sc1c(O)c(Br)ccc12 | 4.4 | - | - | - | -
COc1cc(N=Nc2ccc3ccccc3c2)ccc1O | - | 8.1 | - | 1.7 | -
Cc1cc(-c2c(C)[nH]n(-c3ccccc3)c2=O)n[nH]1 | - | - | - | - | 5.8
C=CCOc1cccc(/C=N/NC(=O)CN(c2cc(Cl)ccc2OC)S(=O)(=O)c2ccc(C)c([N+](=O)[O-])c2)c1 | - | - | - | 1.0 | -
NS(=O)(=O)c1ccc(CNC(=O)Cc2ccccc2[N+](=O)[O-])cc1 | - | - | - | - | 5.6
O=[N+]([O-])c1cccc(CSc2nnc3ccccn23)c1 | - | - | - | - | -
COC(=O)C1=C(C)N(Cc2ccccc2C(F)(F)F)C(=NCC2CC2)NC1CCc1ccccc1 (centres undefined) | - | . | - | - | -
CCCCCCCCN1C(=O)[C@@H](CC(=O)NCCc2ccccc2OC)C[C@@]2(C(=O)OC)C1=C[C@H](C(C)(C)C)O[C@@H]2C | - | . | - | - | -
Cc1cccc(-c2cccc3c4c([nH]c23)[C@@H]2C[C@H](N(C)C(=O)Nc3ccccc3C)[C@H]([C@H](C)O)CN2CC4)c1 | - | . | - | - | -
CC(C)=CC(=O)NCCc1ccccc1 | - | - | 11 | - | -
SMILES | DAX1 inh-1 | DAX1 inh-2 | hgDAF-12 ag | ssDAF12 agonist | hcDAF-12 act
Cc1noc(NS(=O)(=O)c2ccc(NC(=O)Cc3ccc([N+](=O)[O-])cc3)cc2)c1C | - | - | - | - | -
Cc1cc(C)cc(NC(=O)CCc2c(C)nn(-c3ccc(N4CCCCC4)nn3)c2C)c1 | 4.1 | - | - | - | -
Cc1ccc(CNC(=O)O[C@H]2CC[C@@]34CCCN3C(=O)CCC[C@H]4[C@H]2C)o1 | . | . | - | - | -
C/C(=N\NC(=O)c1nn(C)cc1Br)c1cccc(NC(=O)C2CCCC2)c1 | - | - | 11 | - | -
COc1ccc(-c2nc3c4ccccc4ccn3c2Cc2cccc(Cl)c2)cc1OC | - | . | - | 1.1 | -
Cc1ccc(SC(=O)c2c([N+](=O)[O-])c(C)nn2C)cc1 | - | 4.5 | - | - | -
O=C1NC(=O)C2(N1)C(=O)c1cccc3cccc2c13 (centres undefined) | - | - | - | - | -
Cc1ccc(CCNC(=O)CC2Oc3ccc(C)cc3NC2=O)cc1 (centres undefined) | - | 10.7 | - | - | -
Cc1ccc(C)c(NC(=S)NNC(=O)c2cc3c(s2)CCC(C)C3)c1 (centres undefined) | - | - | - | - | -
O=C(NCC(F)(F)F)c1cc2c(c(-c3cccc(-c4ccccc4F)c3)n1)[C@@H](CCO)N(C(=O)CC1CC1)C2 | - | . | - | - | -
O=C(CCc1ccccc1)Nc1ccc(S(=O)(=O)Nc2nccs2)cc1 | - | - | - | - | 6.3
COC(=O)Nc1nnc(/C=C/c2ccc(OC)cc2)s1 | - | - | - | - | -
CCN(CC)c1ccc(/C=N/NC(=O)c2ccoc2C)c(O)c1 | - | - | 11.6 | - | -
CCCCCCCCN1C(=O)[C@@H](CC(=O)N2CCN(C(=O)c3ccco3)CC2)C[C@@]2(C(=O)OC)C1=C[C@H](COCc1ccccc1)O[C@@H]2C | - | . | - | - | -
Clc1ccccc1OCCCn1ccnc1 | - | - | - | 1.4 | -
